Source: the supplement of paper PMC10646978
± gives the standard deviation.

Experiments:
Settings in all cases: modulator concentration 10 µM
[1] = test system: RAW-Dual (murine macrophage reporter line); experiment: NF-kB reporter (SEAP) activity fold change vs agonist alone; higher = enhanced NF-kB activity
Method in brief: (§1)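 RAW-Dual murine macrophage reporter cells were seeded at 50 000 per well in 384-well plates and pre-incubated 1 hour at 37 °C with compound pin-transferred to 10 μM final. After 1 hour, a PRR agonist was added and cells incubated overnight. Supernatant NF-κB (SEAP, QUANTI-Blue, 620 nm absorbance) and IRF (Lucia luciferase, QUANTI-Luc, luminescence) signals were divided by the mean agonist-only control on the same plate to give fold change. Two replicate plates were averaged, with errors by propagation.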

[2] = test system: RAW-Dual (murine macrophage reporter line); experiment: IRF reporter (Lucia luciferase) activity fold change vs agonist alone; higher = enhanced IRF activity
Method in brief: as §1

[3] = test system: RAW-Dual (murine macrophage reporter line); experiment: viability score (confluency relative to resting cells, overnight) (fraction); higher = more viable, active = viable (0.7 or more)
Method in brief: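 RAW-Dual macrophages in 384-well plates were treated overnight with compound at 10 μM final. IncuCyte imaging recorded confluency, and IncuCyte software built two confluency masks across every imaged well. The viability score expresses confluency relative to resting cells and was judged against a cutoff, which a compound met only if both masks exceeded 70% of resting cells.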

[4] = agonist: CpG ODN 1826 0.5 ug/mL

SMILES | NF-kB reporter [1, 4] | NF-kB reporter ([1]; agonist: LPS 0.1 ug/mL) | NF-kB reporter ([1]; agonist: MPLA […]) | IRF reporter ([2]; agonist: 3'3'-cGAMP 10 ug/mL) | IRF reporter ([2]; agonist: LPS 0.1 ug/mL) | IRF reporter ([2]; agonist: MPLA […]) | viability score [3]
COc1cc(-c2nnc(SCc3ccc([N+](=O)[O-])cc3)n2-c2ccccc2)cc(OC)c1OC | 0.986 ± 0.095 | 0.942 ± 0.053 | 0.994 ± 0.074 | 1.07 ± 0.067 | 1.37 ± 0.2 | 0.969 ± 0.06 | 1.01 (active)
O=c1cc(CO)occ1O | 0.97 ± 0.075 | 0.901 ± 0.076 | 1.06 ± 0.11 | 1.04 ± 0.041 | 1.28 ± 0.12 | 1.33 ± 0.19 | 1.03 (active)
Cl.O=C1Cc2cc(CCN3CCN(c4nsc5ccccc45)CC3)c(Cl)cc2N1 | 0.0947 ± 0.013 | 1.06 ± 0.24 | 0.85 ± 0.059 | 0.646 ± 0.027 | 1.24 ± 0.24 | 1.01 ± 0.076 | 0.983 (active)
Cc1cccc(Cn2c(=O)c3nscc3n(Cc3ccc(F)c(F)c3)c2=O)c1 | 1.14 ± 0.099 | 1.09 ± 0.087 | 1.21 ± 0.11 | 0.997 ± 0.048 | 1.01 ± 0.093 | 0.899 ± 0.22 | 0.995 (active)
CC(C)c1nc(CN(C)C(=O)N[C@H](C(=O)N[C@@H](Cc2ccccc2)C[C@H](O)[C@H](Cc2ccccc2)NC(=O)OCc2cncs2)C(C)C)cs1 | 0.57 ± 0.047 | 0.468 ± 0.036 | 0.8 ± 0.053 | 1.04 ± 0.14 | 0.993 ± 0.049 | 0.92 ± 0.096 | 1 (active)
Cc1cc(-c2ccccc2)nnc1NCCN1CCOCC1.Cl.Cl | 1.19 ± 0.28 | 1.04 ± 0.1 | 1 ± 0.073 | 0.966 ± 0.049 | 1.28 ± 0.14 | 1.27 ± 0.12 | 0.989 (active)
CC1(C)OC(=O)C=CC2(C)C1CC(O)C1(C)C2CCC2(C)C(c3ccoc3)OC(=O)C3OC321 (configuration not stated) | 1.29 ± 0.35 | 1.1 ± 0.11 | 1.06 ± 0.14 | 0.944 ± 0.032 | 1.22 ± 0.15 | 1.24 ± 0.17 | 0.99 (active)
CN(C)CCN(Cc1ccccc1)c1ccccn1.Cl | 0.731 ± 0.19 | 0.911 ± 0.052 | 0.927 ± 0.064 | 0.811 ± 0.074 | 0.954 ± 0.22 | 0.854 ± 0.081 | 1.01 (active)
CC(=O)Nc1ccc(NC(=O)COc2ccc(Br)c(C)c2)cc1 | 0.902 ± 0.15 | 1.09 ± 0.097 | 0.95 ± 0.087 | 0.997 ± 0.026 | 1.27 ± 0.36 | 1.22 ± 0.17 | 1.01 (active)
Cc1ccc2nc(C)c(NC(=O)c3ccc4ccccc4n3)c(=O)n2c1 | 0.787 ± 0.25 | 1.03 ± 0.14 | 0.823 ± 0.091 | 0.793 ± 0.04 | 1.02 ± 0.061 | 1.1 ± 0.23 | 0.994 (active)
O=[N+]([O-])c1ccc(C=CC=Nc2ccc(-c3nc4ccccc4s3)c(O)c2)cc1 | 0.813 ± 0.06 | 1.04 ± 0.067 | 0.971 ± 0.034 | 0.746 ± 0.042 | 0.973 ± 0.082 | 0.946 ± 0.079 | 0.994 (active)
CCOCC(=O)Nc1nc2c(C(F)(F)F)cccc2s1 | 1.16 ± 0.067 | 0.964 ± 0.11 | 1.06 ± 0.052 | 0.969 ± 0.039 | 1.04 ± 0.048 | 1.03 ± 0.14 | 0.989 (active)
COc1ccc(C(C)=NNC(=O)Nc2ccccc2)c(OC)c1 | 0.92 ± 0.083 | 0.865 ± 0.092 | 0.932 ± 0.088 | 1.02 ± 0.063 | 1.26 ± 0.2 | 1.4 ± 0.27 | 1.01 (active)
CC(C)(C)c1cc(NCc2ccccn2)n2ncc(-c3ccc(Cl)cc3)c2n1 | 0.256 ± 0.019 | 0.477 ± 0.032 | 0.79 ± 0.025 | 0.296 ± 0.028 | 0.962 ± 0.12 | 3.1 ± 0.86 | 0.978 (active)
CC1(C)OC(=O)C(=Cc2ccc(I)o2)C(=O)O1 | 0.595 ± 0.069 | 1.01 ± 0.069 | 0.887 ± 0.17 | 0.589 ± 0.049 | 1.02 ± 0.18 | 0.877 ± 0.26 | 1.01 (active)
CC(C)Sc1ccc(CC(=O)N2C3C=CCC2CC3)cc1 (configuration not stated) | 0.963 ± 0.12 | 1.03 ± 0.082 | 1.08 ± 0.1 | 1 ± 0.1 | 1.43 ± 0.11 | 1.38 ± 0.24 | 0.877 (active)
CCc1ccc2oc(-c3ccc(NC(=O)c4ccc(C)c([N+](=O)[O-])c4)cc3)nc2c1 | 1.02 ± 0.08 | 1.04 ± 0.059 | 0.931 ± 0.089 | 1 ± 0.025 | 1.6 ± 0.22 | 1.33 ± 0.16 | 1.01 (active)
Cc1cc(C(O)CCNC(=O)Nc2ccc(Cl)c(Cl)c2)c(C)o1 (configuration not stated) | 0.577 ± 0.033 | 0.87 ± 0.075 | 0.791 ± 0.072 | 0.835 ± 0.038 | 0.974 ± 0.22 | 0.863 ± 0.31 | 0.975 (active)
CCCN1CCC(NCCc2ccc(Cl)cc2)CC1 | 1.18 ± 0.069 | 0.97 ± 0.081 | 1.1 ± 0.036 | 0.761 ± 0.028 | 0.994 ± 0.065 | 0.943 ± 0.11 | 0.995 (active)
CCC(=O)N1c2ccccc2NC2=C(C(=O)CC(c3ccccc3F)C2)C1c1ccc(C)cc1 (configuration not stated) | 1.02 ± 0.12 | 1.07 ± 0.079 | 1 ± 0.064 | 0.985 ± 0.043 | 1.35 ± 0.3 | 1.07 ± 0.072 | 1.01 (active)
N#CC1=C(NC(=S)NC(=O)c2ccccc2)c2ccccc2CC12CCCC2 | 0.535 ± 0.03 | 0.918 ± 0.07 | 0.717 ± 0.042 | 0.792 ± 0.033 | 1.63 ± 0.1 | 1.26 ± 0.2 | 0.982 (active)
Cc1cccc(CCC(=O)N2CCCC(Oc3ccnc(C)n3)C2)c1 (configuration not stated) | 1.02 ± 0.09 | 1.14 ± 0.11 | 1.06 ± 0.15 | 0.731 ± 0.057 | 1.19 ± 0.085 | 1.16 ± 0.24 | 0.963 (active)
COC(=O)c1ccc(CSc2ccc3nnc(-c4cccc(F)c4)n3n2)o1 | 1 ± 0.08 | 1.18 ± 0.072 | 1.03 ± 0.062 | 0.966 ± 0.035 | 1.05 ± 0.082 | 0.968 ± 0.093 | 0.998 (active)
CCN(CCCc1ccccc1)CCCc1ccccc1.O=C(O)CC(O)(CC(=O)O)C(=O)O | 1.32 ± 0.057 | 1.4 ± 0.11 | 2.08 ± 0.29 | 0.265 ± 0.014 | 0.448 ± 0.079 | 0.468 ± 0.11 | 0.991 (active)
CCOC(=O)c1ccc(NC(=O)c2sc(NC(=O)c3cc(OC)c(OC)c(OC)c3)c(C(=O)OCC)c2C)cc1 | 1 ± 0.095 | 1.02 ± 0.079 | 0.895 ± 0.058 | 0.969 ± 0.025 | 1.53 ± 0.25 | 1.14 ± 0.12 | 1.01 (active)
Cc1cccc(N2C(=O)C(=Cc3cccc([N+](=O)[O-])c3)SC2=S)c1C | 0.964 ± 0.1 | 1.02 ± 0.094 | 0.937 ± 0.06 | 0.853 ± 0.035 | 1.57 ± 0.17 | 1.29 ± 0.11 | 0.989 (active)
